± gives the standard deviation of the averaged measurements.
Tested on: Drosophila virilis antennal basiconic sensillum AB1
Assay: odor-evoked OSN spike response (post minus pre-stimulus); higher = stronger neuronal excitation
Conditions: odor dilution: 10^-4
Description: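 Single sensillum recordings from antennal basiconic sensilla of D. virilis. A 500 ms pulse of odorant (10^-4 in mineral oil or DMSO) was delivered; the response is the change in spike frequency between the 1 s pre- and post-stimulus windows (spikes/s).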

Structure (SMILES) | odor-evoked OSN spike response [spikes/s]
CC(C)=O [acetone] | 73.5 ± 24
